Data on 40 molecules can be found in PubChem BioAssay (Tox21).

Each structure is given as a SMILES string. Results filed as inconclusive are left out. A number with no mark means an inactive call. Calls come from the whole dose curve; as a rule, active = well fitted activation curve with a large enough effect in the signal ratio in the repeat runs, with a control signal flat (not every such curve was filed as active); inconclusive = weak or mixed curves; inactive = flat fitted curve, though single readings scatter; the % refers to the signal ratio.
% is set by controls: 0 for no effect and ±100 for the full control effect.

This assay is described as follows: qHTS assay for small molecule activators of the heat shock response signaling pathway (AID 743210). The settings on record: HeLa HSE-bla reporter, beta-lactamase ratio, 5 h; series mostly up to 62.6 µM; activation: at the top concentration. From the text: U.S. Tox21 Program National Center for Advancing Translational Sciences [NCATS] NIH Chemical Genomics Center [NCGC] U.S. Environmental Protection Agency [EPA] National Institutes of Environmental Health Sciences [NIEHS] National Toxicology Program [NTP] U.S. Food and Drug Administration [FDA] Tox21 Assay Overview: Various chemicals, environmental and physiological stress conditions may lead to the activation of heat shock response/ unfolded protein response (HSR/UPR). There are three heat shock transcription factors (HSFs) (HSF-1, -2, and -4) mediating transcriptional regulation of the human HSR. To identify the compounds that activate HSR signaling, HSE-bla HeLa cell line (Invitrogen, Carlsbad, CA, USA) containing a beta-lactamase reporter gene under the control of the heat shock response elements was used to screen the Tox21 10K compound library.
Tox21 Assay Protocol Summary: The CellSensor HSE-bla HeLa cells (Invitrogen, Carlsbad, CA, USA) were dispensed at 1500 cells/6uL/well into 1536-well black wall/clear bottom plates using a Multidrop combi (Thermo Fisher Scientific, Waltham, MA) dispenser. After the assay plates were incubated at 37 C and 5% CO2 overnight, 23 nL of compounds dissolved in DMSO, positive controls or DMSO only was transferred to the assay plate by a Pintool station (Kalypsys, San Diego, CA). The plates were incubated at 37 C for 5 h. After 1 uL of LiveBLAzerTM B/G FRET substrate was added using a Flying Reagent Dispenser (Beckman Coulter, Indianapolis, IN, USA), the plates were incubated at room temperature for 2.5 h, and fluorescence intensity was measured by an Envision plate reader (PerkinElmer, Shelton, CT).
Background: qHTS replaces the single test concentration by a dilution series.
In the case of `CCCCCC#CC(=O)OC`, the “activation” value was 0.901%.

Take `O=C1c2ccccc2C(=O)N1CCc1noc(-c2ccc(CN3CCCCCC3)s2)n1`: the “activation” value is 1.45%.

Turning to `N#CCc1ccc(Cl)cc1Cl`, the “activation” value is -0.551%.

Take `Oc1cccc(O)c1O`: the “activation” value was 0.159%.

Regarding `CNC(=O)c1cnn(-c2nc(N)c3ncn([C@@H]4O[C@H](CO)[C@@H](O)[C@H]4O)c3n2)c1`, the “activation” value was -0.128%.

As for `O=C(/C=C/c1ccc(O)c(O)c1)O[C@@H]1C[C@@](OC(=O)/C=C/c2ccc(O)c(O)c2)(C(=O)O)C[C@@H](O)[C@@H]1O`, the “activation” value is 1.61%.

Turning to `C1C[C@@H]2[C@H]3CC[C@H](C3)[C@@H]2C1`, the “activation” value was -0.0746%.

Turning to `CC(=O)Nc1ccc(C)cc1C`, the “activation” value was -1.43%.

As to `C=C1c2cccc(O)c2C(O)=C2C(=O)[C@]3(O)C(O)=C(C(N)=O)C(=O)[C@@H](N(C)C)[C@@H]3[C@@H](O)[C@H]12`, the “activation” value is -0.489%.

On to `O=[N+]([O-])c1ccc(Nc2ccc(Nc3ccccc3)c(S(=O)(=O)O)c2)c([N+](=O)[O-])c1`, for which the “activation” value was -4.2%.

In the case of `O=C=Nc1cccc(C(F)(F)F)c1`, the “activation” value was 1.49%.

Regarding `COc1ccc(OC(=O)N(CC(=O)O)Cc2ccc(OCCc3nc(-c4ccccc4)oc3C)cc2)cc1`, the “activation” value is 2.12%.

For the molecule `CC1=C(Br)C(=O)C(Br)=C/C1=C(/c1ccccc1S(=O)(=O)O)c1cc(Br)c(O)c(Br)c1C`, the “activation” value was -0.0572%.

Take `CN1CC(=O)N2[C@H](c3ccc4c(c3)OCO4)c3[nH]c4ccccc4c3C[C@@H]2C1=O`: the “activation” value was 0.614%.

`FC(F)(F)c1ccccc1Cl`: the “activation” value was 1.17% [at 81.1 µM].

Regarding `CCC(C)COC(=O)CC(C)C` (stereo not given), the “activation” value was 0.8%.

For the molecule `CCC(=O)C1CC(C(C)C)CC=C1C` (stereo not given), the “activation” value was -0.438%.

In the case of `Cc1ccco1`, the “activation” value was -0.527%.

For `CCCCCCC(C)(C)C(=O)O`, the “activation” value is 0.114%.

Regarding `CCOC(=O)c1ccc(OCCN2C[C@H](O)[C@@H](O)[C@H](O)[C@H]2CO)cc1`, the “activation” value was 0.0819%.

For `Cc1cscn1`, the “activation” value was -0.8%.

For `Cc1cccc(N(C)C(=S)Oc2ccc3c(c2)CCC3)c1`, the “activation” value is 0.225%.

For `OCCN1CCN(CCCN2c3ccccc3Sc3ccc(Cl)cc32)CC1`, the “activation” value is 3.37%.

In the case of `O=C(O)CCC(=O)C(=O)O`, the “activation” value is -1.02%.

As for `CO[C@]1(NC(=O)CSC(F)F)C(=O)N2C(C(=O)O)=C(CSc3nnnn3CCO)CO[C@H]21`, the “activation” value was 0.249%.

As to `C[C@H]1C[C@H](O)c2ccsc2S1(=O)=O`, the “activation” value is -0.292%.

For the molecule `Cc1[nH]cnc1CN1CCc2c(c3ccccc3n2C)C1=O`, the “activation” value is 1.17%.

Take `Nc1nnc(-c2ccc([N+](=O)[O-])o2)o1`: the “activation” value is 1.48%.

For `COC(=O)CS`, the “activation” value is 0.43%.

For `CCCCOc1ccc(OCCCN2CCOCC2)cc1`, the “activation” value is 0.288%.

For the molecule `CC(=O)[C@H]1[C@H](C#N)C[C@H]2[C@@H]3CC=C4C[C@@H](O)CC[C@]4(C)[C@H]3CC[C@@]21C`, the “activation” value was 0.296%.

`CC(C)Nc1cccnc1N1CCN(C(=O)c2cc3cc(NS(C)(=O)=O)ccc3[nH]2)CC1`: the “activation” value was 0.0291%.

On to `CC1(C)S[C@@H]2[C@H](NC(=O)C(c3ccccc3)S(=O)(=O)O)C(=O)N2[C@H]1C(=O)O` (stereo not given in full), for which the “activation” value was -0.845%.

As for `C[C@@H]1CN(CCCn2c3ccccc3c3ccccc32)C[C@H](C)N1`, the “activation” value was -1.11%.

Regarding `Brc1cc2ccccc2c2ccccc12`, the “activation” value was 0.66% [at 81.1 µM].

On to `N#CCCN(CCO)CCO`, for which the “activation” value was -0.392%.

Regarding `O=C1c2ccccc2C(=O)c2c(O)c(O)cc(O)c21`, the “activation” value was -1.79%.

Turning to `O=C1Cc2ccccc2N1c1c(Cl)cccc1Cl`, the “activation” value was -0.651%.

For the molecule `O=c1c(O)c(-c2ccc(O)cc2)oc2cc(O)cc(O)c12`, the “activation” value was 0.948%.

For `NNC(=O)CP(=O)(c1ccccc1)c1ccccc1`, the “activation” value is 4.8%.
